A short description of experiment [1]: qHTS assay to identify small molecule agonists of the sonic hedgehog signaling (Shh) pathway (AID 1259368).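 Also: NIH/3T3-derived 3T3Gli1-Luc cells carrying a stable Gli1-driven firefly luciferase reporter; series mostly up to about 92 µM; nearly all actives have a fitted effect of over 15% in size.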 In short, it runs like this: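 3T3Gli1-Luc (NIH/3T3 clone, stable Gli1-Luc); 4 hr pre-incubation, then cpd in DMSO 24 hr, 37 C/5% CO2; luciferase reagent 30 min RT; luminescence.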
On the technique in general: In qHTS, concentration-response curves come from the screen itself.

The nature of experiment [2]: qHTS assay to identify small molecule antagonists of the sonic hedgehog signaling (Shh) pathway (AID 1259369). Also: nearly all actives have a fitted effect of over 45% in size. In short, it runs like this: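 3T3Gli1-Luc, conditioned-medium-stimulated, 24hr cpd, 37C/5% CO2; Gli1-driven firefly Luc luminescence after 30min RT with luciferase reagent. Cells plated 4hr before cpd.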
Experiment [3] can be described thus: qHTS assay to identify small molecule agonists of the androgen receptor (AR) signaling pathway in the presence of an antagonist - cell viability counter screen (AID 1259379; active = well fitted curve in the direction sought with a large enough effect in the repeat runs; an effect the other way counts as inactive or inconclusive; also: nearly all actives have a fitted effect of over 25% in size; also: potency is read from the fitted curve at half-maximal effect;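 as to activity change, negative = cytotoxicity: MDA-kb2 human breast cancer cells carrying an MMTV luciferase reporter; series mostly up to about 92 µM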). In short, it runs like this:
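Cells: MDA-kb2 (MMTV-luc, AR and GR elements), 3,000/well, 5 hr settle. Added: nilutamide 3.0uM final, then compounds (15 conc.). Incubation: 16 hr, 37C, no CO2. Read-out: CellTiter-Fluor, 1 hr, fluorescence.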

The nature of experiment [4]: qHTS assay to identify small molecule antagonists of the estrogen receptor beta (ER-beta) signaling pathway - cell viability counter screen (AID 1259382; active = well fitted curve in the direction sought with a large enough effect in the repeat runs; an effect the other way counts as inactive or inconclusive; also: nearly all actives have a fitted effect of over 55% in size; also: potency is read from the fitted curve at half-maximal effect; as to activity change, negative = cytotoxicity: series mostly up to about 92 µM). In short, it runs like this: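 Cells: ER-beta-UAS-bla HEK293T, 2,000/well, 2% CS-FBS, 6 hr settle. Cpd + E2 (1nM final), 16 hr, 37C/5% CO2. Bla FRET substrate 2 hr RT, then CellTiter-Glo 30 min RT, luminescence.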

The nature of experiment [5]: qHTS assay to identify small molecule agonists or antagonists of the thyroid stimulating hormone receptor (TSHR) signaling pathway - wild type cell line counter screen (AID 1259384). In short, it runs like this: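 Wild-type Hek293 cells, 800/well, 18 h at 37C, then compound with Ro20-1724 for 30 min RT. cAMP by HTRF (cAMP-d2/anti-cAMP cryptate), 1 h RT, fluorescence read. 15 concentrations, triplicates.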

A short description of experiment [6]: qHTS assay to identify small molecule agonists of the estrogen receptor beta (ER-beta) signaling pathway - cell viability counter screen (AID 1259380; active = well fitted curve in the direction sought with a large enough effect in the repeat runs; an effect the other way counts as inactive or inconclusive; also: nearly all actives have a fitted effect of over 30% in size; also: potency is read from the fitted curve at half-maximal effect). In short, it runs like this:
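HEK293T ER-beta-UAS-bla; 2% CS-FBS; 6 hr pre-plate, 16 hr cpd at 37C/5% CO2; LiveBLAzer read first, then CellTiter-Glo 30 min RT, luminescence.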

Experiment [7] deals with Androgen receptor (Homo sapiens) (UniProt P10275). The experiment in a line: qHTS assay to identify small molecule agonists of the androgen receptor (AR) signaling pathway in the presence of an antagonist (AID 1259381). Also: nearly all actives have a fitted effect of over 15% in size. In short, it runs like this: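 MDA-kb2 cells, 3,000/well, rested 5hr at 37C/0% CO2 → nilutamide 3.0uM final or buffer → compounds, 15 conc. → 16hr at 37C → ONE-Glo, 30min RT → luminescence.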

Experiment [8] deals with Estrogen receptor beta (Homo sapiens) (UniProt Q92731). Put plainly: qHTS assay to identify small molecule agonists of the estrogen receptor beta (ER-beta) signaling pathway (AID 1259377; active = well fitted activation curve with a large enough effect in the signal ratio in the repeat runs, not every such curve was filed as active; the % refers to the signal ratio). In short, it runs like this: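 Ratiometric beta-lactamase FRET read-out came after 2 h substrate loading at room temperature. It followed 16 h compound treatment at 37C of GripTite HEK293T cells carrying a UAS-bla reporter, plated in 2% charcoal-stripped FBS medium.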

Experiment [9] has as its target Estrogen receptor (Homo sapiens) (UniProt P03372). The experiment in a line: qHTS assay to identify small molecule agonists of the estrogen receptor alpha (ER-alpha) signaling pathway in the presence of an antagonist (AID 1259383). Also: top concentration of the series differs between compounds; nearly all actives have a fitted effect of over 15% in size. In short, it runs like this: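 VM7Luc4E2, endog. ER-alpha + 4×ERE-luc; charcoal-stripped FBS, phenol red-free, 5 d; 24hr plating; +10.0nM ICI-182,780 (final); cpds 15 conc, 22hr, 37C/5% CO2; ONE-Glo luminescence.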

The target of experiment [10] is Estrogen receptor beta (Homo sapiens) (UniProt Q92731). The experiment in a line: qHTS assay to identify small molecule antagonists of the estrogen receptor beta (ER-beta) signaling pathway (AID 1259378; active = well fitted inhibition curve with a large enough effect in the signal ratio in the repeat runs, not every such curve was filed as active; the % refers to the signal ratio). In short, it runs like this:
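ER-beta-UAS-bla HEK293T cells in 2% charcoal-stripped FBS medium treated with compound plus 1nM final 17-beta-estradiol for 16 hr at 37C. Beta-lactamase reporter read by FRET substrate fluorescence after 2 hours at room temperature.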

Unmarked numbers belong to inactive results. Results filed as inconclusive are left out. Active and inactive are the calls of the source. Unless noted, calls follow the shape of the full dose curve.
% is scaled to controls: 0 for no effect and ±100 for the full control effect.

Estrogen receptor beta (Homo sapiens), sequence (Q92731 whole entry, looked up): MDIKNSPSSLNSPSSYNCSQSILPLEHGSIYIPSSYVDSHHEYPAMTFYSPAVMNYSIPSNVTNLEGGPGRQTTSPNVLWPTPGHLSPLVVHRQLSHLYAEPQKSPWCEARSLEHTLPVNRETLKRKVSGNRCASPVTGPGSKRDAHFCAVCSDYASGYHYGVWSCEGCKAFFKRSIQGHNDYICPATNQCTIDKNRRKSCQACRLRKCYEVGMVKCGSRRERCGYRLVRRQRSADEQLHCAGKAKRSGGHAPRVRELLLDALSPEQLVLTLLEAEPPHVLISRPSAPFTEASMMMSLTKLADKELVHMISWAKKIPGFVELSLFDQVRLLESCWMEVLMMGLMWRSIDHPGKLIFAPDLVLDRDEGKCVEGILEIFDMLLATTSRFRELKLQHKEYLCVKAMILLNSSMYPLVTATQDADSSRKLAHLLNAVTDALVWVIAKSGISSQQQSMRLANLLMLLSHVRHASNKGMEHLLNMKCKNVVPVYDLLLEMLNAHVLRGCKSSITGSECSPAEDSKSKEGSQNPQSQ
Androgen receptor (Homo sapiens), sequence (P10275 whole entry, looked up): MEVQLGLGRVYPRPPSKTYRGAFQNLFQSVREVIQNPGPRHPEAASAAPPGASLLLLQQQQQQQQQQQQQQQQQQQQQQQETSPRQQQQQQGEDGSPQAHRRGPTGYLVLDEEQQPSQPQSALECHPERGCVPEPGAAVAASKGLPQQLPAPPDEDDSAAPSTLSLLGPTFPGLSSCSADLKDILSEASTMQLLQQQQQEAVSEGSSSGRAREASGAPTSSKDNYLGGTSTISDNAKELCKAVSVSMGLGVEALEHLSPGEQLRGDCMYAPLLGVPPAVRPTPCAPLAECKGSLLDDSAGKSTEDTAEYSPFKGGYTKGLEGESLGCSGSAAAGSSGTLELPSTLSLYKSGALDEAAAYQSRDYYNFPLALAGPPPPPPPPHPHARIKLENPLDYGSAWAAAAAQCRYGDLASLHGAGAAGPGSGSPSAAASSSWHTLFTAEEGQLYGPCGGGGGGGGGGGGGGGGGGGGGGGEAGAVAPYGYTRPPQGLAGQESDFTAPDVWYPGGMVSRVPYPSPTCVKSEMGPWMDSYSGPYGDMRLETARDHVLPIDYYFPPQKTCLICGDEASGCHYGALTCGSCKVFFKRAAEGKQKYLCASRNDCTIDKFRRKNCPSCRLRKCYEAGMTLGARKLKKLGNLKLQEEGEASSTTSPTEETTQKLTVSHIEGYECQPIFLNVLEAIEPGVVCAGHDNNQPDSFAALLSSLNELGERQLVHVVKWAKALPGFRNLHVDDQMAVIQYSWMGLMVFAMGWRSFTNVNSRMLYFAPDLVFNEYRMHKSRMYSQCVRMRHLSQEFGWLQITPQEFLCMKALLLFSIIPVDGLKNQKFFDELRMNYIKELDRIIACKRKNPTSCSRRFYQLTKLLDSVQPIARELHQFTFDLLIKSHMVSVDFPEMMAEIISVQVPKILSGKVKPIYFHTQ
Estrogen receptor (Homo sapiens), sequence (P03372 whole entry, looked up): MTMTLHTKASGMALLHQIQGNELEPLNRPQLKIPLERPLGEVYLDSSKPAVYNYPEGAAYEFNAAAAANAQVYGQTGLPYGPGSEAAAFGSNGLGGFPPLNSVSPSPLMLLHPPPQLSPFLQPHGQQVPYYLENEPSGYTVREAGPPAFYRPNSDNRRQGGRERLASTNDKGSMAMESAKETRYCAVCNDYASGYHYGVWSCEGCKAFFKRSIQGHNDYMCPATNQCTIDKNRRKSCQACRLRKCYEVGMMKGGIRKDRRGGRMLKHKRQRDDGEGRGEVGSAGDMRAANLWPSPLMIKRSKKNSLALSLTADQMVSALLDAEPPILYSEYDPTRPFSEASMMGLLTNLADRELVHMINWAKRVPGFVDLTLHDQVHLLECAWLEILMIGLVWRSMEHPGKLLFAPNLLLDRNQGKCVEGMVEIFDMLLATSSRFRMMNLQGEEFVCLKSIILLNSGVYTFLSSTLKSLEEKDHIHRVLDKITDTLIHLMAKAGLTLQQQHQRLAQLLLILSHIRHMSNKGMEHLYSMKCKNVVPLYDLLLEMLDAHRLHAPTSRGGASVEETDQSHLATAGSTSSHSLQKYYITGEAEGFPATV

As for `CCOC(=O)[C@H](CCc1ccccc1)N[C@@H](C)C(=O)N1CCC[C@H]1C(=O)O`, the Potency result in [1], in [2], in experiment [3] and in [4] was “inactive” each time. Also, in [5], the molecule was classed as inactive.
With `CN(C)CCn1nnnc1SCC1=C(C(=O)O)N2C(=O)[C@@H](NC(=O)Cc3csc(N)n3)[C@H]2SC1`, the Potency result in experiment [1], in experiment [3], in experiment [6], in experiment [7] and in experiment [4] was “inactive” each time. Moreover, the result in experiment [5] was inactive.
Turning to `[O-][N+](=Nc1ccccc1)c1ccccc1`, the Potency result in experiment [2], in experiment [3], in [6], in experiment [4] and in experiment [9] was “inactive” in each case. Besides, the call in experiment [8] and in experiment [5] was inactive.
In the case of `CCN1CCCC1CNC(=O)c1cc(S(N)(=O)=O)ccc1OC` (centres undefined), the Potency entry in experiment [1], in [2], in experiment [3] and in [7] was “inactive” throughout. For the same molecule, the call in [5] was inactive.
With `CC(=O)O[C@H](CC(=O)[O-])C[N+](C)(C)C`, the Potency result in experiment [1], in experiment [3], in experiment [6], in [4] and in experiment [9] was “inactive” each time. For the same molecule, the molecule was classed as inactive in [5].
For the molecule `C=CCOc1nc(OCC=C)nc(OCC=C)n1`, the Potency entry in experiment [1], in experiment [10], in experiment [3], in [6] and in experiment [4] was “inactive” each time. Further, the molecule was called inactive in experiment [8] and in [5].
Take `CN(C)C(=O)C(CCN1CCC(O)(c2ccc(Cl)cc2)CC1)(c1ccccc1)c1ccccc1`: the Potency result in [1] and in experiment [9] was “inactive” in each case. Moreover, in experiment [8], the result was inactive. In addition, the Potency in experiment [3] was 29.8 µM (active); in experiment [6], 26.6 µM (active).
For `CCn1cc(C(=O)O)c(=O)c2cc(F)c(N3CCN(C)CC3)cc21`, in experiment [1], the activity change was -0.335% [at 18.9 µM, hits give high values]. Also, the activation in experiment [8] was 2.22% [at 19 µM]; in [9], 1.75% [at 19 µM]. The activity change, negative = cytotoxicity is 3.8% [at 19 µM] in experiment [3], 5.67% [at 19 µM] in experiment [6] and 0.879% [at 19 µM] in [4]. Further, in experiment [5], the cAMP activity change was -4.11% [at 18.9 µM].
On to `C#CC(O)C(CC)CCCC` (centres undefined), for which the Potency result in [1], in [10], in experiment [3], in [6], in experiment [7] and in [4] was “inactive” in each case. In addition, the molecule was classed as inactive in experiment [8] and in [5].
As to `O=[N+]([O-])c1ccc(CCO)cc1`, the Potency result in experiment [1], in experiment [3], in experiment [6], in experiment [4] and in experiment [9] was “inactive” throughout.
For the molecule `CCOC(=O)Nc1ccc2c(c1)N(C(=O)CCN1CCOCC1)c1ccccc1S2`, the Potency result in [1], in experiment [10], in experiment [3], in experiment [6], in experiment [7] and in experiment [4] was “inactive” throughout. The Potency entry in experiment [9] was “inactive”. The outcome in experiment [8] and in [5] was inactive.
On to `Cc1ccc(Nc2ccc(O)c3c2C(=O)c2ccccc2C3=O)cc1`, for which the Potency result in experiment [1], in experiment [2], in [6], in experiment [4] and in experiment [9] was “inactive” each time.
Take `NC(CS)C(=O)O` (centres undefined): the Potency entry in [1], in experiment [3], in [6] and in experiment [4] was “inactive” in each case. In experiment [5], the outcome was inactive.
For `Nc1ccn(C2CO[C@H](CO)O2)c(=O)n1` (some centres undefined), the Potency result in experiment [1], in experiment [10], in experiment [3], in experiment [6], in experiment [4] and in [9] was “inactive” in each case. Also, the result in [8] and in experiment [5] was inactive.
For the molecule `Nc1ncnc2c1ncn2Cc1c(F)cccc1Cl`, the Potency result in [1], in experiment [3], in [6], in experiment [4] and in [9] was “inactive” each time. In addition, in experiment [5], the result was inactive.
With `CCCC(C)C(=O)O` (centres undefined), the Potency entry in [1], in experiment [2], in experiment [3] and in experiment [9] was “inactive” in each case. Besides, the Potency in experiment [4] was 37 µM (active). Also, the molecule was called inactive in [5].
In the case of `CCCCc1ccc(N)cc1`, the Potency result in experiment [1], in experiment [10], in experiment [3], in experiment [6], in experiment [4] and in experiment [9] was “inactive” in each case. Also, the molecule was classed as inactive in experiment [8] and in experiment [5].
As for `CN(C)CCOC(c1ccc(Cl)cc1)c1ccccn1` (centres undefined), the Potency entry in experiment [1], in [3], in experiment [6], in experiment [4] and in experiment [9] was “inactive” throughout. The molecule was classed as inactive in [5].
With `Cc1ccc(N)cc1[N+](=O)[O-]`, the Potency result in experiment [1], in experiment [3], in experiment [6], in [7] and in experiment [4] was “inactive” throughout. Moreover, the outcome in experiment [5] was inactive.
As to `CCOC(=O)Cn1c(=O)sc2cccc(Cl)c21`, the Potency entry in [1], in experiment [10], in experiment [3], in experiment [4] and in experiment [9] was “inactive” in each case. The call in experiment [8] and in [5] was inactive.
As for `CC(=O)c1ccc(C)cc1`, the Potency entry in experiment [1], in [3], in experiment [6], in experiment [4] and in [9] was “inactive” each time. The outcome in experiment [5] was inactive.
Take `CCn1c(=O)c2c(nc(/C=C/c3ccc(OC)c(OC)c3)n2C)n(CC)c1=O`: the Potency entry in experiment [1], in experiment [3] and in experiment [4] was “inactive” each time. The call in [5] was inactive.
`C=C(C)[C@H]1CC=C(C)CC1`: the Potency entry in experiment [1], in experiment [3], in experiment [6], in [4] and in experiment [9] was “inactive” in each case.
With `CCCCCCCCCCCCI`, the Potency entry in [1], in [3] and in [4] was “inactive” each time. Further, the outcome in experiment [5] was inactive.
Turning to `CCCCCCCCC=O`, the Potency result in experiment [1], in [3], in experiment [6] and in experiment [4] was “inactive” throughout. The molecule was called inactive in experiment [8] and in [5].
On to `C=C(C)[C@@H]1CCC2=CC(=O)C[C@@H](C)[C@]2(C)C1`, for which the Potency result in [1], in experiment [10], in experiment [3], in experiment [6], in experiment [4] and in experiment [9] was “inactive” throughout. Besides, the molecule was classed as inactive in experiment [5].
Regarding `OCC(O)[C@@H](O)[C@H](O)[C@H](O)CO[C@H]1O[C@H](CO)[C@@H](O)[C@H](O)[C@H]1O` (some centres undefined), the Potency entry in experiment [1], in experiment [10], in [3], in [6] and in [4] was “inactive” each time. The outcome in [8] and in experiment [5] was inactive.
In the case of `NC(=O)c1ncn([C@@H]2O[C@H](CO)[C@@H](O)[C@H]2O)c1O`, the Potency entry in [1], in experiment [10], in experiment [3], in [6], in [4] and in experiment [9] was “inactive” each time. Further, the call in experiment [8] and in experiment [5] was inactive.

Values taken from PubChem BioAssay (Tox21).
